{"source": "PubChem BioAssay (NCI)", "note": "Where “and” joins values, the source holds several entries; their conditions need not be identical. Equal entries are not always repeated. Compounds without any hit were thinned out: in the full panel of roughly 83,000, 20% have a hit.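 Assay: single dose, 48 h. Readout: percent growth (0 = no net growth; negative = cell death). Active: <10.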 A number with no mark means an inactive call. Calls of active or inactive are those of the source."}
{"test_system": "UACC-62 melanoma", "assay": "NCI-60 one-dose screen, 48 h (100 = growth as untreated, 0 = no growth, -100 = all killed)", "settings": "10 µM", "method": "(§1) Growth inhibition of the UACC-62 human tumor cell line is measured as a screen for anti-cancer activity. Cells are grown in 96 well plates and exposed to the test compound for 48 hours. Compounds are tested at a single concentration, which is 10^-5 M for most compounds. The reported endpoint is percent growth (GI% or GIPRCNT), where numbers from 0 - 100% represent growth inhibition, and numbers from -100% - 0 represent cell death. For example, a value of 40 represents 60% growth inhibition. A value of 0 means no net growth occurred over the course of the experiment. A value of -40 indicates 40% of cells at the beginning of the experiment died by the end of the experiment. A value of -100 means all cells are dead at the end of the experiment.\n(§2) NCI-60 Human Tumor Cell Lines Screen was performed using the standard one-dose NCI protocol, which is described in more detail at https://dtp.cancer.gov/discovery_development/nci-60/default.htm.\n(§3) Compounds with GIPRCNT values below 10 were considered active. Activity score was based on GIPRCNT using the following formula: […]\n(§4) Score is 0 for GIPRCNT values of 100 or above, 50 for GIPRCNT values of 0, and 100 for GIPRCNT values of -100.", "units": {"growth": "%"}}
{"smiles": "c1ccc2c(c1)[nH]c1c2cc[n+]2cc3c(cc12)CCCC3", "growth": 29.6}
{"test_system": "UACC-62 melanoma", "assay": "NCI-60 one-dose screen, 48 h (100 = growth as untreated, 0 = no growth, -100 = all killed)", "settings": "10 µM unless noted", "method": "as §1, §2, §3, §4"}
{"smiles": "Cn1cnc([N+](=O)[O-])c1S(=O)(=O)Oc1ccc(Cl)cc1", "growth": "78.7%"}
{"smiles": "CC[C@@H]1OC(=O)[C@H](C)[C@@H](O[C@H]2C[C@@](C)(OC)[C@@H](O)[C@H](C)O2)[C@H](C)[C@@H](O[C@@H]2O[C@H](C)C[C@H](N(C)C)[C@H]2O)[C@](C)(O)C[C@@H](C)[C@@H]2N[C@@H](COCCOC)O[C@H]([C@H]2C)[C@]1(C)O", "growth": "109%"}
{"smiles": "Cc1ccc2c(c1)C(=O)/C(=C/c1ncc([N+](=O)[O-])n1C)O2", "growth": "-13% (active)"}
{"smiles": "COc1ccc(/C=N\\Nc2ccc([N+](=O)[O-])cn2)cc1OC", "growth": "81.7%"}
{"smiles": "NC(N)=NC(N)=NCCCc1ccccc1", "growth": "88.4% [100 µM]"}
{"smiles": "Cc1cc(NC(=O)Nc2cc(Cl)ccc2C)no1", "growth": "91.1%"}
{"smiles": "Cc1ccc(NC(=O)COC(=O)c2ccc(S(=O)(=O)N3CCCCCC3)cc2)cc1", "growth": "95%"}
{"smiles": "Cc1scc2c1N(C(=O)CN1CCN(C)CC1)c1ccccc1NC2=O", "growth": "109%"}
{"smiles": "O=C1CC(=O)N(c2ccccc2)O1", "growth": "93.9%"}
{"smiles": "CC(=O)c1ccc2c3c(n(C)c2c1)CCCC3", "growth": "96.5%"}
{"smiles": "c1cnc2n[nH]c(Nc3ncnc4c3sc3ncccc34)c2c1", "growth": "87.1%"}
{"smiles": "Clc1ccc(-c2nc(-c3cccs3)no2)c(Cl)c1", "growth": "89%"}
{"smiles": "N#Cc1c(N)[nH]c(S)c1C#N", "growth": "94.9%"}
{"smiles": "Cc1cc(C)c(OC(=O)CSc2nc3ccccc3c(=O)n2CCc2ccccc2)cc1C", "growth": "77%"}
{"smiles": "S=C1SCN(Cc2ccccc2)CN1Cc1ccco1", "growth": "91.6%"}
{"smiles": "COc1ccc(-c2nc3sccn3c2-c2ccnc(S(C)(=O)=O)n2)cc1", "growth": "77.1%"}
{"smiles": "Oc1ccc(-c2nn(-c3ccccc3)cc2-c2nc3ccccc3s2)cc1", "growth": "88.1%"}
{"smiles": "CCN1C[C@@H](C)n2c(c(O)c3c(=O)n(Cc4ccc(F)c(Cl)c4)nc(C(=O)NC)c32)C1=O", "growth": "-4.84% (active)"}
{"smiles": "CCCc1nn(C)c2c(=O)[nH]c(-c3cc(S(=O)(=O)N4CCN(C)CC4)ccc3OCC)nc12", "growth": "99.9%"}
{"smiles": "CO[C@H]1/C=C/O[C@@]2(C)Oc3c(C)c(O)c4c(O)c(c(/C=N/N5C(C)CN(Cc6ccccc6)CC5C)c(O)c4c3C2=O)NC(=O)/C(C)=C\\C=C\\[C@H](C)[C@H](O)[C@@H](C)[C@@H](O)[C@@H](C)[C@H](OC(C)=O)[C@@H]1C", "note": "(stereo not given in full)", "growth": "72.8%"}
{"smiles": "C[n+]1c2ccccc2c(NC2CCNCC2)c2[nH]c3ccccc3c21", "growth": "-73.3% (active)"}
{"smiles": "C=C(C[C@@](O)(C(=O)Oc1ccccc1)C(=O)C1CCCCC1)c1ccccc1", "growth": "90.3%"}
{"smiles": "COc1cccc(CCC2C(=O)CCCC2=O)c1", "growth": "103%"}
{"smiles": "CCOC(=O)c1c(NC(=O)C2CCCCC2C(=O)O)sc2c1CCCC2", "note": "(stereo not given)", "growth": "103%"}
{"smiles": "Cc1nn(-c2ccccc2)c2nc(Cl)c(/C=C/C(=O)c3ccccc3)c(-c3ccccc3)c12", "growth": "102%"}
{"smiles": "Cc1c(C(N)=O)sc2c1C(=O)N(Cc1ccccc1)C1=NN=C(c3ccc(Cl)cc3)CN12", "growth": "25.4%"}
{"smiles": "O=C(Nc1ccc(Cl)cc1)c1cc2c(cc1O)[nH]c1ccccc12", "growth": "10.2%"}
{"smiles": "C/C(=N/N=C(N)N)c1ccc(Cl)cc1", "growth": "91.2%"}
{"smiles": "NC(N)=NN=c1c(=O)c2ccccc2c1=O", "growth": "103%"}
{"smiles": "CC(=O)n1c2ccccc2c2ccccc21", "growth": "114%"}
{"smiles": "COc1cc2cn3c4ccc(O)cc4nc(N)c3c2cc1OC", "growth": "-59.4% (active)"}
{"smiles": "Oc1ccccc1C=Nc1ccccc1N=Cc1ccccc1O.[Cu+2]", "growth": "43.9%"}
{"smiles": "[O-]/[N+](=C\\C=C\\c1ccccc1)c1ccccc1", "growth": "93.8%"}
{"smiles": "COc1ccc2nccc(/C=C/c3ccnc4ccc(OC)cc34)c2c1", "growth": "109%"}
{"smiles": "COc1cc2c(c(OC)c1OC)CCc1cnoc1-2", "growth": "98.9%"}
{"smiles": "CN1COc2ccc3ccccc3c2C1", "growth": "85%"}
{"smiles": "O=C(NCCc1ccccc1)C1CCC(=O)N1Cc1ccc(Br)cc1", "note": "(stereo not given)", "growth": "95.4%"}
{"smiles": "CCOc1nc(-c2ccccc2)cc2c(O)c(-c3nnco3)[nH]c(=O)c12", "growth": "56.9%"}
{"test_system": "UACC-62 melanoma", "assay": "NCI-60 one-dose screen, 48 h (100 = growth as untreated, 0 = no growth, -100 = all killed)", "settings": "100 µM", "method": "as §1, §2, §3, §4"}
{"smiles": "c1ccc2c(c1)[nH]c1c2cc[n+]2cc3c(cc12)CCCC3", "growth": "-23.2% (active) and -48.3% (active)"}
